Rows were chosen to be rich in hits. Some 2.3% of all compounds tested hit in one or more screens of this group.
IDE act – human IDE activators in live cells, primary screen, fluorescence polarization, HEK cells, FAbeta-B substrate; Insulin-degrading enzyme (Homo sapiens), P14735; FAbeta-B cleavage; 0% vehicle, 100% cell-free pure enzyme wells; activation, % at 5.96 µM; 340,000 tested, 0.073% active; AID 493087, 2011;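 active means activation above the mean of all tested compounds plus 3 SD, set per screening campaign, cut at about 17% in these data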
Rpn11 inh – Rpn11 (PSMD14) deubiquitinase inhibitors, primary screen, biochemical, fluorescence polarization, uHTS. 26S proteasome non-ATPase regulatory subunit 14 (Homo sapiens), O00487. human 26S proteasome, Ub4-pepOG fluorescence polarization; 20S core pre-blocked with epoxomicin. inhibition, % at 20 µM. 360,000 tested, 0.59% active. AID 588493, 2011;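 active means inhibition at 20 µM, scaled to each plate's controls, above about 33%, limit read from the data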
Target sequence (O00487 whole entry, looked up): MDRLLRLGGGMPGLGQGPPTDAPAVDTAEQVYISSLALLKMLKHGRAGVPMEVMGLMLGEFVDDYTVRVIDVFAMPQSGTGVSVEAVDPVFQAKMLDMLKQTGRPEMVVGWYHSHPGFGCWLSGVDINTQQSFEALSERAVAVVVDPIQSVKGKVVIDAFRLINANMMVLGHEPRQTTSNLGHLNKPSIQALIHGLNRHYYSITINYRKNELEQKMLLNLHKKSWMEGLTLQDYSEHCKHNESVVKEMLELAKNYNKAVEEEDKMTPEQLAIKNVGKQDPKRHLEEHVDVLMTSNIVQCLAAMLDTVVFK
IDE inh – human IDE inhibitors in live cells, primary screen, fluorescence polarization, HEK cells, FAbetaB substrate | Insulin-degrading enzyme (Homo sapiens), P14735 | FAbetaB cleavage | inhibition, % at 5.59 µM | 320,000 tested, 0.41% active | AID 434962, 2010;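 active means percent inhibition above the average of all tested compounds plus 3 SD, set per screening campaign, cut at about 16% in these data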;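 further: IDE supplied by intact live HEK cells; FP after avidin binding of uncleaved biotin substrate so inhibition keeps polarization high; 0% = DMSO wells and 100% = 60 µM reference IDE inhibitor Ii1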
Rin1 Abl inh – inhibitors of Rin1-Abl protein binding, primary screen, biochemical, TR-FRET. Tyrosine-protein kinase ABL1 (Homo sapiens) + Ras and Rab interactor 1 (Homo sapiens), …. 360,000 tested, 0.4% active. inhibition, % at 7.35 µM. AID 588664, 2011; in the data active means inhibition above about 5%, passing the limit was not always enough
TPT1 inhibitor – Candida albicans TPT1 enzyme inhibitors, primary screen, biochemical, fluorescence polarization | tRNA 2'-phosphotransferase TPT1 (Candida albicans SC5314) | recombinant caTPT1, FP RNA substrate dephosphorylation | inhibition, % at 5 µM | 300,000 tested, 0.81% active | AID 1962, 2009;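 active means inhibition above the mean of all tested compounds plus 3 SD, set per screening campaign, cut at about 24% in these data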;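 further: plate controls were DMSO alone for no effect and ferristatin control at 100 nM for full effect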
Calb FLC – C. albicans growth inhibition with fluconazole, primary screen, CaCi-2 strain, Alamar Blue fluorescence | C. albicans CaCi-2 (fluconazole-resistant clinical isolate) + fluconazole, 48 h | growth inhibition, % (test concentration not listed) | 300,000 tested, 0.57% active | AID 1979, 2009;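 active means growth inhibition above about 58% in most replicates, limit read from the data, passing the limit was not always enough; inconclusive means exactly half the replicates above a set limit; inactive means most replicates below a set limit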;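 further: all wells also contain fluconazole at 8 µg/ml as a sub-toxic cotreatment; 0% = median of DMSO wells and 100% = median of geldanamycin control wells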
* marks the source's active call; other numbers are inactive results.

`COC(=O)C1=C(C)N(CCCC(=O)O)C(=O)NC1c1cccc(Cl)c1Cl` (configuration not stated) gave IDE act 0.6, Rpn11 inh -0.7, IDE inh 4.2, Rin1 Abl inh -0.8, TPT1 inhibitor -3.5 and Calb FLC -7.4.
For COc1ccc(OC)c(/C=C2\S/C(=N/NC(=O)c3ccc4ccccc4c3)NC2=O)c1 the results were IDE act 1.4, IDE inh 9.2, Rin1 Abl inh -0.7, TPT1 inhibitor 6.6 and Calb FLC -3.9.
For Cn1c(=O)c2c(nc(-n3ccnc3)n2C)n(C)c1=O the results were IDE act 1.7, Rpn11 inh -2.2, IDE inh 1.7, Rin1 Abl inh 4.4, TPT1 inhibitor -5.7 and Calb FLC -5.2.
Screening O=C(CN1CCN(CC(=O)Nc2ccc3c(c2)OC2(CCCCC2)O3)CC1)Nc1cccc(F)c1 returned IDE act 3.0, Rpn11 inh -1.8 and Rin1 Abl inh 2.4.
For COc1ccc(C(=O)NCc2nnc(SCC(=O)Nc3cc(Cl)ccc3OC)o2)cc1 the results were IDE act 1.3, Rpn11 inh -1.5, IDE inh 2.7, Rin1 Abl inh -0.6, TPT1 inhibitor 4.0 and Calb FLC -4.3.
`NS(=O)(=O)c1cccc(NC(=S)NCc2ccc3c(c2)OCO3)c1` gave IDE act 2.6, Rpn11 inh -0.8, IDE inh 2.6, Rin1 Abl inh 2.9, TPT1 inhibitor 10.3 and Calb FLC 115.9*.
`CC(=O)Nc1ncnc2c1c(-c1ccc(Cl)cc1)nn2C(C)(C)C` gave IDE act 2.5, Rpn11 inh -3.4, IDE inh -0.5, Rin1 Abl inh 1.8, TPT1 inhibitor 0.6 and Calb FLC 102.0*.
`NC(=O)C1CCCN1Cc1ccc2c(c1)OCO2` (configuration not stated) gave IDE act -1.9, Rpn11 inh 2.1 and Rin1 Abl inh -0.4.
Screening Fc1ccc2c(c1)C(c1ccncc1)=NNC(c1cccnc1)=N2 returned IDE act 6.6, Rpn11 inh -0.2, IDE inh -5.2, Rin1 Abl inh -1.5, TPT1 inhibitor -1.5 and Calb FLC 81.2*.
O=S(=O)(O)c1cccc2c(N=Nc3ccc(O)c4ncccc34)cccc12 was read as IDE act 36.4*, Rpn11 inh 38.5, IDE inh -25.8, Rin1 Abl inh 14.9*, TPT1 inhibitor -21.5 and Calb FLC 84.0*.
COc1cccc(N=Nc2ccc3cccnc3c2O)c1 was read as IDE act -7.2, Rpn11 inh 30.0, IDE inh 9.7, Rin1 Abl inh 4.0, TPT1 inhibitor -4.8 and Calb FLC 86.3*.
N#C/C(=C\c1ccc(N2CCOCC2)cc1)c1ccccc1 was read as IDE act -2.0, Rpn11 inh 3.8, IDE inh 5.4, Rin1 Abl inh -2.3, TPT1 inhibitor 3.4 and Calb FLC 87.4*.
For CCOc1cc(N2CCOCC2)c(OCC)cc1NC(=O)c1[nH]c(C)c(C(C)=O)c1C the results were IDE act 1.4, Rpn11 inh -3.4, IDE inh -4.4 and Rin1 Abl inh 0.0.
For COc1ccc(OC)c(C(=O)N(C)C2CCCN(Cc3ccccc3F)C2)c1 (configuration not stated) the results were IDE act 2.4, Rpn11 inh -7.3, IDE inh 1.2, Rin1 Abl inh -0.3, TPT1 inhibitor 1.4 and Calb FLC -3.8.
Screening COc1ccc(C(C)=NOC(=O)c2c(-c3ccccc3Cl)noc2C)cc1CN1CCOCC1 returned Rpn11 inh -1.4 and Rin1 Abl inh -0.2.
COc1cc2nc(N3CCNCC3)nc(N)c2cc1OC was read as IDE act 1.4, Rpn11 inh 38.3, IDE inh 2.2, Rin1 Abl inh 8.2*, TPT1 inhibitor -2.2 and Calb FLC inconclusive.
For CCOc1ccc(C(O)(c2ccccc2)C(CN2CCCC2)c2ccccc2)cc1 (configuration not stated) the results were IDE act 2.5, Rpn11 inh 1.4, IDE inh 0.5, Rin1 Abl inh -1.7, TPT1 inhibitor -1.6 and Calb FLC -0.6.
CCN(CC)c1ccc2c(-c3ccc(S(=O)(=O)O)cc3S(=O)(=O)[O-])c3ccc(=[N+](CC)CC)cc-3oc2c1 was read as IDE act 27.4*, Rpn11 inh -126.3, IDE inh -55.8, Rin1 Abl inh -11.6, TPT1 inhibitor -138.1 and Calb FLC -74.9.
Cc1ccc(S(=O)(=O)N2CCN(C(=O)c3ccc(N4CCC(C)CC4)c([N+](=O)[O-])c3)CC2)cc1 was read as IDE act -0.3, Rpn11 inh -0.7 and Rin1 Abl inh 3.1.
O=C(/C=C/c1ccc(Cl)cc1)Nc1ccc(N2CCCCC2)cc1 was read as IDE act 40.5*, Rpn11 inh -0.9, IDE inh 2.7, Rin1 Abl inh 0.0, TPT1 inhibitor 2.5 and Calb FLC 27.7.
`NNC(=O)c1oc2nc(-c3ccc(Cl)cc3)cc(-c3ccccc3)c2c1N` gave IDE act 2.0, Rpn11 inh 26.3, Rin1 Abl inh 0.3 and Calb FLC 14.9.
Screening COc1cc(OC)cc(C(=O)Oc2c(CN3CCOCC3)cc(Cl)c3cccnc23)c1 returned IDE act 1.5, Rpn11 inh -2.9, IDE inh -2.6, Rin1 Abl inh 0.0, TPT1 inhibitor -1.9 and Calb FLC 112.8*.
Screening Cc1ccc(OCc2ccc(C(=O)Nc3cc(C)on3)o2)c([N+](=O)[O-])c1 returned IDE act -4.0, Rpn11 inh 10.8, IDE inh -1.4, Rin1 Abl inh -4.7, TPT1 inhibitor -0.6 and Calb FLC 8.4.

Bioassay records as filed in PubChem.
